Growth data for seven compounds are collected here from PubChem BioAssay (NCI).

SMILES strings stand for the structures. Compounds without any hit were thinned out: in the full panel of roughly 83,000, 20% have a hit.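 In brief: 96-well plates, 48 h treatment, single concentration, percent growth endpoint.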 Unmarked numbers belong to inactive results. The source made the active and inactive calls. Rule for the calls: active = growth percent below 10; inactive = the rest.

Some test systems named below: NCI-H23 lung; NCI-H226 lung; HOP-62 NSCLC; NCI-H460 lung; HOP-92 NSCLC; NCI-H522 lung; A549/ATCC NSCLC; 786-0 renal; COLO 205 colon; DU-145 prostate; K-562 leukemia; MALME-3M melanoma; MDA-MB-231 breast; RXF 393 renal; SF-268 CNS; SF-295 CNS; SF-539 CNS; UACC-257 melanoma; M14 melanoma.
Test in all cases: NCI-60 one-dose screen, 48 h (100 = growth as untreated, 0 = no growth, -100 = all killed)
Conditions in all cases: 10 µM unless noted

Regarding `COc1ccc2c(O)c(/C=C3\N=Nc4ccccc43)oc2c1C[C@H]1CCNC[C@H]1F`, the growth in the test with NCI-H23 lung is 46.8%; in the test on NCI-H226 lung, 60.6%; in the test on HOP-62 NSCLC, 53.6%; in the test with NCI-H460 lung, 29.8%; in the test with HOP-92 NSCLC it was 38.6%; in the test with NCI-H522 lung, 46.7%. The growth in the test with A549/ATCC NSCLC was 34.4%; in the test with 786-0 renal it was 57.8%; with COLO 205 colon, 0.564% (active); with DU-145 prostate it was 51.1%; in the test on K-562 leukemia, 37.4%; in the test on MALME-3M melanoma, 42.3%. The growth in the test on MDA-MB-231 breast is 47.8%; with RXF 393 renal, 59.9%; in the test with SF-268 CNS it was 77.2%; with SF-295 CNS it was 66.9%; with SF-539 CNS, 57.4%; in the test on UACC-257 melanoma, 52.2%. Besides, in the test with M14 melanoma, the growth was 28.7%.

Take `CCOC(=O)c1ccc2c(c1)c1c(C)c3ccncc3c(C)c1n2C`: the growth was -26.4% (active) with NCI-H23 lung; -37.1% (active) in the test with NCI-H226 lung; -16.1% (active) in the test with HOP-62 NSCLC; -5.22% (active) with NCI-H460 lung; 1.34% (active) in the test with HOP-92 NSCLC; -52.6% (active) in the test with NCI-H522 lung. In addition, the growth in the test with A549/ATCC NSCLC is 8.4% (active); in the test with 786-0 renal it was 16.7%; with COLO 205 colon, -44.7% (active); in the test with DU-145 prostate it was 2.93% (active); with K-562 leukemia it was 7.07% (active); in the test with MALME-3M melanoma it was -40.9% (active). For the same compound, the growth is 2.92% (active) with MDA-MB-231 breast; -62.3% (active) in the test on RXF 393 renal; -7.28% (active) with SF-268 CNS; 1.65% (active) in the test on SF-295 CNS; -0.581% (active) with SF-539 CNS; -25.9% (active) in the test on UACC-257 melanoma. Besides, the growth in the test with M14 melanoma is -57.2% (active).

For the compound `C=C1C(=O)O[C@H]2[C@H]1CC/C(COC(=O)c1cc3cc(F)ccc3[nH]1)=C\CC[C@@]1(C)O[C@@H]21`, the growth is -66.4% (active) in the test with NCI-H23 lung; -41.3% (active) in the test with NCI-H226 lung; -50.8% (active) in the test with HOP-62 NSCLC; -59.2% (active) in the test with NCI-H460 lung; -84.9% (active) in the test on HOP-92 NSCLC; -68.9% (active) in the test on NCI-H522 lung. Besides, the growth with 786-0 renal is -89.6% (active); in the test with COLO 205 colon it was -68.7% (active); in the test with DU-145 prostate, -93.1% (active); with K-562 leukemia, 0.0225% (active); in the test with MALME-3M melanoma, -76.4% (active); in the test with MDA-MB-231 breast, -70.1% (active). For the same compound, the growth in the test with RXF 393 renal is -84.4% (active); with SF-268 CNS it was -71.2% (active); with SF-295 CNS, 33%; with SF-539 CNS it was -87% (active); in the test on UACC-257 melanoma, -79.5% (active).

On to `Cc1cc(C)c(-c2c(O)c(Br)c(-c3c(C)cc(C)c(Br)c3C)c(O)c2Br)c(C)c1Br`, for which the growth in the test with NCI-H23 lung is 43.7%; in the test on NCI-H226 lung, 52.1%; with NCI-H460 lung it was 1.57% (active); in the test on HOP-92 NSCLC, -3.74% (active); in the test with NCI-H522 lung, -70.3% (active); in the test with A549/ATCC NSCLC, 18.6%. The growth in the test on 786-0 renal was 24.8%; in the test on COLO 205 colon, -67.2% (active); in the test on DU-145 prostate it was 33.4%; with K-562 leukemia it was 15.2%; with MALME-3M melanoma it was -6.91% (active); in the test with MDA-MB-231 breast, -42.5% (active). The growth is -48.7% (active) in the test on RXF 393 renal; 31% in the test with SF-268 CNS; -10.2% (active) in the test with SF-295 CNS; 22.3% with SF-539 CNS; -19% (active) in the test with UACC-257 melanoma; 29.6% with M14 melanoma.

Take `CC(C)CSc1oc(-c2ccccc2)nc1S(=O)(=O)c1ccccc1`: the growth is 83.4% in the test with NCI-H23 lung; 75.7% in the test on NCI-H226 lung; 94.4% with HOP-62 NSCLC; 97.2% in the test with NCI-H460 lung; 45.8% with HOP-92 NSCLC; 70.8% with NCI-H522 lung. Further, the growth in the test on A549/ATCC NSCLC is 79.8%; with 786-0 renal it was 87%; in the test on COLO 205 colon, 109%; with DU-145 prostate, 99.3%; with K-562 leukemia, 92.4%; in the test with MALME-3M melanoma, 95.6%. Besides, the growth in the test on MDA-MB-231 breast is 89.4%; in the test with RXF 393 renal, 82.6%; in the test with SF-268 CNS it was 87.3%; in the test with SF-295 CNS it was 84.3%; in the test with SF-539 CNS, 101%; in the test with UACC-257 melanoma, 92.2%. Also, the growth with M14 melanoma was 98.3%.

For `Cc1[nH]c(/C=C/C(=O)c2ccc(C(F)(F)F)c(F)c2)c(C)c1C(=O)NCC(C)C`, the growth with NCI-H23 lung was 101%; with NCI-H226 lung, 98.2%; in the test on HOP-62 NSCLC it was 87.7%; with NCI-H460 lung, 101%; with HOP-92 NSCLC it was 108%; in the test on NCI-H522 lung, 99.4%. Further, the growth in the test on 786-0 renal was 103%; with COLO 205 colon it was 113%; with DU-145 prostate, 101%; with K-562 leukemia it was 101%; in the test on MALME-3M melanoma, 96.6%; in the test with MDA-MB-231 breast, 99.4%. The growth is 93.8% with RXF 393 renal; 95.8% in the test on SF-268 CNS; 90.9% with SF-295 CNS; 96% in the test on SF-539 CNS; 99.2% in the test on UACC-257 melanoma; 104% in the test on M14 melanoma.

On to `O=c1nc(Nc2nc3ccccc3s2)[nH]c(=O)c2ccccc12`, for which the growth with NCI-H23 lung is 99.1%; in the test on NCI-H226 lung, 92.8%; with HOP-62 NSCLC, 91.2%; in the test on NCI-H460 lung, 103%; in the test with HOP-92 NSCLC, 83.4%; in the test on NCI-H522 lung, 96.8%. For the same compound, the growth in the test with A549/ATCC NSCLC is 106%; in the test with 786-0 renal, 96%; with COLO 205 colon, 112%; in the test on DU-145 prostate, 106%; in the test on K-562 leukemia, 95.9%; in the test with MALME-3M melanoma, 99.7%. Further, the growth with MDA-MB-231 breast is 98.3%; in the test on RXF 393 renal it was 98.1%; in the test with SF-268 CNS, 102%; with SF-295 CNS it was 99.3%; in the test with SF-539 CNS, 97.5%; with UACC-257 melanoma, 107%. In addition, the growth with M14 melanoma was 101%.
